Measured values as given in PubChem BioAssay (NCATS).
Inconclusive results are not listed. A call without a number means that no potency is given here. Calls of active or inactive are those of the source. Calls come from the whole dose curve; as a rule, active = well fitted inhibition curve with a large enough effect; inconclusive = small, poorly fitted or top-dose-only effect; inactive = flat fitted curve, though single readings scatter.

Experiments:
Assay in all cases: qHTS profiling for inhibitors of Plasmodium falciparum proliferation (AID 504749); note: nearly all actives have a fitted effect of over 60% in size
Conditions in all cases: P. falciparum in erythrocytes, SYBR Green DNA, 72 h; series mostly up to 28.7 µM
CP192 = system: CP192
How it was run: (§1)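 Readout was DNA-dye fluorescence from lysed cultures, ex 485/em 535 nm. Parasitized red cells had grown 72 h with compound; data scaled between 0.29 uM artemisinin and DMSO wells and corrected using vehicle-only plates.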

CP194 = system: CP194
How it was run: as §1

CP201 = system: CP201
How it was run: as §1

CP203 = system: CP203
How it was run: as §1

CP211 = system: CP211
How it was run: as §1

CP215 = system: CP215
How it was run: as §1

CP217 = system: CP217
How it was run: as §1

CP237 = system: CP237
How it was run: as §1

CP238 = system: CP238
How it was run: as §1

CP247 = system: CP247
How it was run: as §1

CP250 = system: CP250
How it was run: as §1

CP252 = system: CP252
How it was run: as §1

CP256 = system: CP256
How it was run: as §1

CP260 = system: CP260
How it was run: as §1

CP262 = system: CP262
How it was run: as §1

CP265 = system: CP265
How it was run: as §1

CP266 = system: CP266
How it was run: as §1

CP268 = system: CP268
How it was run: as §1

CP269 = system: CP269
How it was run: as §1

CP286 = system: CP286
How it was run: as §1
Potency is the fitted concentration of half-maximal effect.

Compound	Potency (CP192)	Potency (CP194)	Potency (CP201)	Potency (CP203)	Potency (CP211)	Potency (CP215)	Potency (CP217)	Potency (CP237)	Potency (CP238)	Potency (CP247)	Potency (CP250)	Potency (CP252)	Potency (CP256)	Potency (CP260)	Potency (CP262)	Potency (CP265)	Potency (CP266)	Potency (CP268)	Potency (CP269)	Potency (CP286)
COCC(=O)O[C@]1(CCN(C)CCCc2nc3ccccc3[nH]2)CCc2cc(F)ccc2[C@@H]1C(C)C	5.36 µM (active)	6.01 µM (active)	8.49 µM (active)	1.9 µM (active)	4.26 µM (active)	4.26 µM (active)	2.51 µM (active)	0.199 µM (active)	4.47 µM (active)	3.55 µM (active)	4.47 µM (active)	4.47 µM (active)	4.47 µM (active)	1.58 µM (active)	6.75 µM (active)	4.47 µM (active)	6.75 µM (active)	5.36 µM (active)	2.69 µM (active)	1.58 µM (active)
O=C(O)CN(CCOCCOCCN(CC(=O)O)CC(=O)O)CC(=O)O	inactive	inactive	inactive	inactive	inactive	inactive	inactive	inactive	inactive	inactive	inactive	inactive	inactive	inactive	inactive	inactive	inactive	inactive	inactive	inactive
Nc1ncn([C@@H]2O[C@H](CO)[C@@H](O)[C@H]2O)c(=O)n1	inactive	inactive	inactive	inactive	inactive	inactive	inactive	inactive	inactive	inactive	inactive	inactive	inactive	inactive	inactive	inactive	inactive	inactive	inactive	inactive
CN1CCN(C2=Nc3ccccc3Oc3ccc(Cl)cc32)CC1	inactive	inactive	inactive	inactive	inactive	inactive	inactive	inactive	inactive	inactive	inactive	inactive	inactive	inactive	inactive	inactive	inactive	inactive	inactive	inactive
CC(C(=O)O)c1ccc(CC2CCCC2=O)cc1 (centres undefined)	inactive	inactive	inactive	inactive	inactive	inactive	inactive	inactive	inactive	inactive	inactive	inactive	inactive	inactive	inactive	inactive	inactive	inactive	inactive	inactive
C[N+](C)(C)CCCCCCCCCC[N+](C)(C)C	1.9 µM (active)	2.13 µM (active)	3.38 µM (active)	1.69 µM (active)	1.69 µM (active)	4.26 µM (active)	3.55 µM (active)	3.16 µM (active)	5.01 µM (active)	5.01 µM (active)	7.08 µM (active)	3.98 µM (active)	2.51 µM (active)	2.24 µM (active)	1.69 µM (active)	2.82 µM (active)	4.78 µM (active)	4.78 µM (active)	3.38 µM (active)	4.47 µM (active)
Cc1nc2c([nH]1)c(=O)n(C)c(=O)n2Cc1ccco1	inactive	inactive	inactive	inactive	inactive	inactive	inactive	inactive	inactive	inactive	inactive	inactive	inactive	inactive	inactive	inactive	inactive	inactive	inactive	inactive
CN=C(NC#N)NCCSCc1nc[nH]c1C	inactive	inactive	inactive	inactive	inactive	inactive	inactive	inactive	inactive	inactive	inactive	inactive	inactive	inactive	inactive	inactive	inactive	inactive	inactive	inactive
NCCCNCCSP(=O)(O)O	inactive	inactive	inactive	inactive	inactive	inactive	inactive	inactive	inactive	inactive	inactive	inactive	inactive	inactive	inactive	inactive	inactive	inactive	inactive	inactive
CC(=O)OCC1=C(C(=O)O)N2C(=O)[C@@H](NC(=O)Cc3cccs3)[C@H]2SC1	inactive	inactive	inactive	inactive	inactive	inactive	inactive	inactive	inactive	inactive	inactive	inactive	inactive	inactive	inactive	inactive	inactive	inactive	inactive	inactive
CCO/C([O-])=N/c1c[n+](N2CCOCC2)no1	inactive	inactive	inactive	inactive	inactive	inactive	inactive	inactive	inactive	inactive	inactive	inactive	inactive	inactive	inactive	inactive	inactive	inactive	inactive	inactive
Cc1nnc(SCC2=C(C(=O)O)N3C(=O)[C@@H](NC(=O)Cn4cnnn4)[C@H]3SC2)s1	inactive	inactive	inactive	inactive	inactive	inactive	inactive	inactive	inactive	inactive	inactive	inactive	inactive	inactive	inactive	inactive	inactive	inactive	inactive	inactive
C[n+]1cc2c3c(ccc2c2ccc4cc5c(cc4c21)OCO5)OCO3	inactive	inactive	inactive		inactive	inactive		inactive	inactive		inactive						inactive	inactive	inactive	inactive
CCOC(=O)c1cnc2c(cnn2CC)c1NN=C(C)C	inactive	inactive	inactive	inactive	inactive	inactive	inactive	inactive	inactive	inactive	inactive	inactive	inactive		inactive	inactive	inactive		inactive	
